Here are results for 17 molecules from PubChem BioAssay (NCATS).

Values without a mark were called inactive. Results filed as inconclusive are left out. The source made the active and inactive calls. Unless noted, calls come from the whole dose curve.

The nature of test [1]: Validation screen for inhibitors of Lassa infection (AID 463096). Note: potency is the fitted concentration of half-maximal effect.
A short description of test [2]: Inducers of the Endoplasmic Reticulum Stress Response (ERSR) in human glioma: Validation (AID 504836; active = well fitted curve in the direction sought with a large enough effect). Summed up:
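Stably transfected U87-MG glioma cells carrying a GRP78-based luciferase sensor; 16 h compound incubation. Luminescence end-point read 10 min after Bright-Glo addition at room temperature.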

Test [3] can be described thus: qHTS for Inhibitors of the Functional Ribonucleoprotein Complex (vRNP) of Lassa (LASV) Arenavirus: LASV Primary Screen - GLuc reporter signal (AID 1347082; calls by dose curve; tested in HEK293 reporter line; note: series mostly up to about 57 µM; nearly all actives have a fitted effect of over 60% in size). (In qHTS, concentration-response curves come from the screen itself.)
A short description of test [4]: qHTS for Inhibitors of the Functional Ribonucleoprotein Complex (vRNP) of Lassa (LASV) Arenavirus: Viability assay - alamar blue signal for LASV Primary Screen (AID 1347083; calls by dose curve; tested in HEK293 reporter line; note: series mostly up to about 57 µM; nearly all actives have a fitted effect of over 80% in size).
A short description of test [5]: qHTS for Inhibitors of the Functional Ribonucleoprotein Complex (vRNP) of Lymphocytic Choriomeningitis Arenaviruses (LCMV): Viability assay - alamar blue signal for LCMV Primary Screen (AID 1347085; calls by dose curve; tested in HEK293 reporter line; note: series mostly up to about 57 µM; nearly all actives have a fitted effect of over 80% in size).
Test [6] deals with Nucleoprotein (Lymphocytic choriomeningitis virus (strain Armstrong)) (UniProt P09992). In words: qHTS for Inhibitors of the Functional Ribonucleoprotein Complex (vRNP) of Lymphocytic Choriomeningitis Arenaviruses (LCMV): LCMV Primary Screen - GLuc reporter signal (AID 1347086). Note: series mostly up to about 57 µM; nearly all actives have a fitted effect of over 70% in size.
Chain of Nucleoprotein (Lymphocytic choriomeningitis virus (strain Armstrong)) (P09992 whole entry, looked up): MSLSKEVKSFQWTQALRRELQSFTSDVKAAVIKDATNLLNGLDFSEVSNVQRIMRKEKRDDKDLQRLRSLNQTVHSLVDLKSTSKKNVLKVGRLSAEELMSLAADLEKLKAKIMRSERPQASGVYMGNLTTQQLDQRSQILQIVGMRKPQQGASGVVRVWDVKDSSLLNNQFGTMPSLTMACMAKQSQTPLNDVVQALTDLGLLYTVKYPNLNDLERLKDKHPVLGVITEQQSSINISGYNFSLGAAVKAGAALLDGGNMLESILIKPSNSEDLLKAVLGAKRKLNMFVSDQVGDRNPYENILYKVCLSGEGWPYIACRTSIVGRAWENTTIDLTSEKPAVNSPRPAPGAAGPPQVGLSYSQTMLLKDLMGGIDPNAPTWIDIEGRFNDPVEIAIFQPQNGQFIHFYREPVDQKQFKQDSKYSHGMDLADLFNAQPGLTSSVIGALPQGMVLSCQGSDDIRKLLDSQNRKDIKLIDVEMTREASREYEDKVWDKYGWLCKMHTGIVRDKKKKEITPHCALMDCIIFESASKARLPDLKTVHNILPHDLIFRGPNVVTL

Turning to `Cc1cccc(C2CN(C)CCc3c2cc(O)c(O)c3Cl)c1` (configuration not stated), the Potency result in test [1], in test [3], in test [4], in test [5] and in test [6] was “inactive” throughout. Also, the outcome in test [2] was inactive.

On to `CO/N=C(\C(=O)N[C@@H]1C(=O)N2C(C(=O)O)=C(CSc3nc(=O)c(O)nn3C)CSC12)c1csc(N)n1` (some centres not stated), for which the Potency result in test [1], in test [3], in test [4], in test [5] and in test [6] was “inactive” throughout. Besides, in test [2], the result was inactive.

With `COc1cccc(OC)c1OCCNCC1COc2ccccc2O1` (configuration not stated), the Potency entry in test [1], in test [3], in test [4], in test [5] and in test [6] was “inactive” in each case. In addition, the molecule was called inactive in test [2].

As for `CNc1ncnc2c1ncn2[C@H]1C[C@H](OP(=O)(O)O)[C@@H](COP(=O)(O)O)O1`, the Potency result in test [1], in test [3], in test [4], in test [5] and in test [6] was “inactive” throughout. Moreover, in test [2], the call was inactive.

For the molecule `Cc1cccc(C)c1OCC(N)C(C)C` (configuration not stated), the Potency result in test [1], in test [3], in test [4], in test [5] and in test [6] was “inactive” throughout. Further, the molecule was called inactive in test [2].

Turning to `CCCCCCCCCCCCCCCCCC(=O)OC(CC(=O)O)C[N+](C)(C)C` (configuration not stated), the Potency entry in test [1], in test [3], in test [4], in test [5] and in test [6] was “inactive” each time. Further, in test [2], the outcome was inactive.

In the case of `CC(C)C[C@H](NC(=O)[C@H](O)[C@H](N)Cc1ccccc1)C(=O)O`, the Potency entry in test [1], in test [3], in test [4], in test [5] and in test [6] was “inactive” each time. Also, the outcome in test [2] was inactive.

Turning to `Oc1cc(O)c2c(c1)O[C@H](c1ccc(O)c(O)c1)[C@@H](O)C2`, the Potency result in test [1], in test [3], in test [4], in test [5] and in test [6] was “inactive” each time. Also, the molecule was called inactive in test [2].

Consider `O=C1O/C(=C/Br)CCC1c1cccc2ccccc12` (configuration not stated), for which the Potency result in test [1], in test [3], in test [4], in test [5] and in test [6] was “inactive” each time. Also, the molecule was called inactive in test [2].

With `Nc1ncnc2c1ncn2C1CCCO1` (configuration not stated), the Potency entry in test [1], in test [3], in test [4], in test [5] and in test [6] was “inactive” each time. Further, the outcome in test [2] was inactive.

Consider `NC(=O)CC[C@H](N)C(=O)O`, for which the Potency entry in test [1], in test [3], in test [4], in test [5] and in test [6] was “inactive” throughout. The molecule was classed as inactive in test [2].

Consider `C=CC1(C)CC(=O)C2(O)C(C)(O1)C(OC(C)=O)C(O)C1C(C)(C)CCC(O)C12C` (configuration not stated), for which the Potency result in test [1], in test [3], in test [4], in test [5] and in test [6] was “inactive” throughout. In test [2], the result was inactive.

For the molecule `CC(N)=NCCCC[C@@H](N)C(=O)O`, the Potency result in test [1], in test [3], in test [4], in test [5] and in test [6] was “inactive” each time. The result in test [2] was inactive.

`O=C(O)CCC(=O)N1CCCC1C(=O)O` (configuration not stated): the Potency entry in test [1], in test [3], in test [4], in test [5] and in test [6] was “inactive” throughout. Also, the molecule was called inactive in test [2].

As to `CCCCCCCCCCCCCCCC(=O)NCC(COP(=O)([O-])OCC[N+](C)(C)C)OCC` (configuration not stated), in test [1], the Potency is 11.2 µM (active). In addition, the molecule was called inactive in test [2]. For the same molecule, the Potency result in test [3], in test [4], in test [5] and in test [6] was “inactive” each time.

For the molecule `CC(/C=C/c1cccc(Oc2ccc(F)cc2)c1)N(O)C(N)=O` (configuration not stated), the Potency result in test [1], in test [3], in test [4], in test [5] and in test [6] was “inactive” each time. Besides, the result in test [2] was inactive.

On to `CC(C)NCC(O)COc1ccc(CC(N)=O)cc1` (configuration not stated), for which the Potency result in test [1], in test [3], in test [4], in test [5] and in test [6] was “inactive” in each case. Also, the outcome in test [2] was inactive.
